CYP2C9 act – CYP2C9 (human) activation. P11712. recombinant CYP2C9, luciferin-H conversion, luminescence; hits give high values; factor 1 = untreated enzyme, 0 = blocked. activation factor at 5 µM. 96,000 compounds, 1.4% hits. AID 1024;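 active = activation factor of 2 or more for CYP2C9 at a 5 µM dose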;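 also: 0 = sulfaphenazole-blocked wells and 1 = vehicle-only wells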
CYP2C9 inhib – human CYP2C9 inhibition | CYP2C9 Supersomes, luciferin-H conversion, luminescence | AID 777 | inhibition, % at 5 µM | 96,000 compounds, 20% hits | P11712;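 active = blocking of liver enzyme CYP2C9 beyond about 50% at 5 µM, limit read from the data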
Cav3 T inh – inhibitors of human Cav3.2 T-type calcium channel; O95180; Cav3.2-expressing cells, Fluo-4 calcium fluorescence FDSS; hits give low values; B-score at 10 µM; 100,000 compounds, 4% hits;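 active = single-dose well whose peak fluorescence ratio is a statistical outlier from its plate by either plate-standardised score or position-corrected B-score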
CYP2C19 activ – cytochrome P450 2C19 (human) activation | P33261 | activation factor at 5 µM | 96,000 tested, under 10 active | recombinant CYP2C19, luciferin-H EGE luminescence; hits give high values; 0 = fully inhibited enzyme, 1 = untreated enzyme;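 active = activation factor of at least 2 at 5 µM in the primary screen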;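 also: 0 = wells with 2.5 mM tranylcypromine and 1 = vehicle-only wells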
Target sequence (P33261 whole entry, looked up): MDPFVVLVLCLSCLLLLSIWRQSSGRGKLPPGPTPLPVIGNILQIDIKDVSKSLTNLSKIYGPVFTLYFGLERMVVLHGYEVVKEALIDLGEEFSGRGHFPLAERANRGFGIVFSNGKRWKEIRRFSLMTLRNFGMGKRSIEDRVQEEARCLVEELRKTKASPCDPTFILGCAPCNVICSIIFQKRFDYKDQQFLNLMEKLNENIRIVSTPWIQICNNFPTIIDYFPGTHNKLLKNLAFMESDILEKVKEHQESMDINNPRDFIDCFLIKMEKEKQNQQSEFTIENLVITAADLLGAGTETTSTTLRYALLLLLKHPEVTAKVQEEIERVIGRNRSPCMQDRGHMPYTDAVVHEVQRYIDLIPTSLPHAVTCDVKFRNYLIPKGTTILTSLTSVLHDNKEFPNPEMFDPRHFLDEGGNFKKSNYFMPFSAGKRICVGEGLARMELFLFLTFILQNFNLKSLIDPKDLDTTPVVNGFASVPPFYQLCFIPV
CYP2C19 inh – blocks human cytochrome P450 2C19; P33261; CYP2C19 Supersomes, luciferin-H EGE luminescence, 30 min; inhibition, % at 5 µM; 96,000 compounds, 21% hits;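 active = CYP2C19 inhibition above a set limit at 5 µM in the primary screen, cut at about 50% in these data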;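 also: plate controls were negative control wells for no effect and 2.5 mM tranylcypromine positive control for full effect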
Numbers without * were called inactive; nt = not tested or not shown. Hits are enriched below; roughly 27% of the tested compounds scored in any of these assays.

SMILES	CYP2C9 act	CYP2C9 inhib	Cav3 T inh	CYP2C19 activ	CYP2C19 inh
COc1ccc(N2CCN(C(=O)Cn3c(=O)[nH]c4ccsc4c3=O)CC2)cc1	1.1	-12.2	0.398	1.1	-8.7
O=[N+]([O-])c1ccccc1N/N=C\c1ccccc1Cl	0.7	32.8	2.87	0.4	63.8*
S=C(Nc1ccc(Cl)c(Cl)c1)NC1CCN(Cc2ccccc2)CC1	nt	nt	-0.0601	nt	nt
COc1ccccc1NC(=S)N1CCC(c2nc3cc(C)c(C)cc3[nH]2)CC1	0.8	19.8	-1.8	0.8	22.1
CC[C@H](C)[C@@H]1NC(=O)c2cc([N+](=O)[O-])cc(I)c2SC[C@@H](C(N)=O)NC(=O)[C@H](CCCCN)NC1=O	nt	nt	-0.00462	nt	nt
CC(CN1CCOCC1)C(=O)O (stereo not given)	nt	nt	1.13	nt	nt
COCCCNC(=O)CC(NS(=O)(=O)c1ccc(C)cc1)c1ccco1 (stereo not given)	0.9	8.5	nt	0.8	23.8
COc1ccc(OCC(=O)Nc2ccccc2OC)cc1	1	2.1	-1.01	0.4	63.1*
C=CCSc1nc(N)c(C(=O)Nc2ccccc2OC)cc1C(=O)Nc1ccccc1	0.4	60.9*	-4.06	1.1	-12.5
Cn1c(SCc2ccon2)nc2ccccc2c1=O	0.7	31.4	-1.34	0.5	46.9
O=C(O)CCc1n[nH]c(=S)[nH]c1=O	1.1	-12.2	nt	1	-2.1
Cc1ccc(S(=O)(=O)N2CCCN(S(=O)(=O)C3CCS(=O)(=O)C3)CC2)cc1 (stereo not given)	1.5	-51.2	0.486	0.7	27.1
COc1ccc(-n2cnnc2SCC(=O)N2CCN(c3ccccc3)CC2)cc1	0.9	6.8	1	0.7	34.1
COc1ccc(NC(=O)C2CCC(N3C(=O)C4C5C=CC(C5)C4C3=O)CC2)cc1 (stereo not given)	0.8	21.1	0.961	1	0.6
CCCC(=O)NCc1nc2ccccc2n1C	1.2	-21.3	0.0971	1.1	-14.4
O=S(=O)(NC1CCCC1)c1cccc(-c2nnc(-c3ccccc3)o2)c1	0.1	86.7*	0.0432	0.7	34.5
C=CCn1c(SCC(=O)Nc2ccccc2)nc2scc(-c3cccs3)c2c1=O	0	99.5*	-5.09*	0.2	83.0*
O=C(O)COc1ccc2c3c(c(=O)oc2c1)CCC3	1	3.6	0.347	1	-2.5
NC(=O)c1cc(Cl)cn(-c2ccccc2)c1=O	1.3	-26.0	0.0417	1.3	-25.3
N#Cc1cc2c(nc1SCC(=O)Nc1nccs1)CCCCC2	0.5	54.5*	-0.266	0.9	6.2
Cc1ccc2c(c1)C(=O)CC1(CCCCCC1)O2	nt	nt	0.966	nt	nt
COc1cccc(N(CC(=O)O)S(=O)(=O)c2ccccc2)c1	1.1	-9.8	-0.0687	1.2	-21.0
O=C(CSCc1c(Cl)cccc1Cl)Nc1nccs1	0.2	75.3*	-1.19	0.8	21.5
CCN(C#N)c1nc(N(C)C)nc(N(C)C)n1	1.5	-53.0	-0.73	1.1	-8.0
CCC(C)N1C(=O)C2C(C(=O)Nc3cccc(OC)c3)C3C=CC2(O3)C1C(=O)NC1CCCCC1C (stereo not given)	0.9	12.1	-0.0569	0.9	8.0
SMILES	CYP2C9 act	CYP2C9 inhib	Cav3 T inh	CYP2C19 activ	CYP2C19 inh
Cn1c(CNc2ccccc2)nc2ccccc21	0.7	33.7	-0.00781	0.5	52.4*
O=S(=O)(c1ccc2ccccc2c1)N1CCCCC1	2.5*	-154.8	0.058	0.7	32.8
CC1=CCC(C(C)(C)NC(=O)c2ccccc2)C/C1=N\O (stereo not given)	nt	nt	-0.0481	nt	nt
Cn1c(=O)c2c(nc(Sc3n[nH]c(N)n3)n2Cc2ccccc2Cl)n(C)c1=O	0.8	15.1	-0.0568	0.5	53.8*
N#Cc1c(-c2ccccc2)c(-c2ccccc2)nn(CC(=O)NNC(=O)Nc2ccc(Cl)c(Cl)c2)c1=O	0.4	61.6*	-6.51*	0.8	23.7
CCOc1ccc(NC(=O)c2c(N)n(C)c(=O)[nH]c2=O)cc1	nt	nt	0.0522	nt	nt
NC(=O)c1cnn2c1NC(c1ccc(F)cc1)CC2C(F)(F)F (stereo not given)	0.5	54.5*	1.64	0.4	61.6*
Cc1ccccc1OCC1Cc2c(nc(N)c(C#N)c2N)O1 (stereo not given)	1	-4.4	0.00843	0.6	42.3
Cc1ccnc2nc(C(=O)NCCc3ccc(F)cc3)nn12	1.2	-22.3	0.217	0.8	15.4
COc1ccc(Cl)cc1NC(=O)NC1CCCCC1	1.1	-14.4	-1.05	0.8	21.2
O=C1CC(N2CCN(c3nc4ccccc4s3)CC2)C(=O)N1Cc1cccs1 (stereo not given)	0.3	68.9*	-1.19	0.5	47.6
COc1cc(C(=O)NCc2nnc(SCC(=O)Nc3cc(C)cc(C)c3)o2)cc(OC)c1OC	1.1	-10.0	0.343	1.1	-13.0
CN1C(=O)CSc2ccc(NC(=O)Nc3ccccn3)cc21	1.1	-9.2	0.781	1	-0.5
Cc1nn2c(-c3ccncc3)nnc2c2ccccc12	0.7	25.5	1.7	0.1	85.2*
CCNC(=S)NNC(=O)c1cc(C2CC2)nc2ccccc12	0.5	50.9*	nt	1.1	-11.0
COC(=O)CCN(C1CCCCC1)S(=O)(=O)c1ccc(S(=O)(=O)NC2CCCCC2)cc1	0	100.0*	-5.86*	0	97.4*
CC1=C(C(N)=O)C(c2cccnc2)n2nc(-c3cccc(Cl)c3)nc2N1 (stereo not given)	1	4.8	1.21	1	4.8
CCn1c(-c2ccc(-c3ccccc3)cc2)c[nH]c1=S	0.8	19.2	-0.175	0.2	81.3*
O=C(c1cccn2c(=O)c3ccccc3nc12)N1CCN(Cc2ccc3c(c2)OCO3)CC1	0.2	75.3*	-1.73	0.8	23.6
COc1ccccc1-c1c(C)oc2cc(OC(=O)c3ccco3)ccc2c1=O	0.4	55.2*	-1.63	0.4	63.7*
CCOC(=O)c1[nH]c2cc3c(cc2c1CCCN1C(=O)c2ccccc2C1=O)OCCO3	0.7	26.7	-0.207	0.8	15.0
CC(C)=NOCc1ccc(-c2cn([C@@H]3COC[C@H]3O)nn2)cc1	nt	nt	1.51	nt	nt
O=C(CCNS(=O)(=O)c1ccc(Br)s1)NC1CCCC1	2.1*	-108.2	0.587	0.9	13.1
COc1ccc(OC)c(N(CC(N)=O)S(=O)(=O)c2ccc(OC)c(OC)c2)c1	0.6	45.0	-0.453	0.2	78.3*
COC(=O)C1=COC(C)C2CN3CCc4c([nH]c5cc(OC)c(OC)cc45)C3CC12 (stereo not given)	nt	nt	-0.968	nt	nt
SMILES	CYP2C9 act	CYP2C9 inhib	Cav3 T inh	CYP2C19 activ	CYP2C19 inh
COCCn1nnnc1C(C(C)C)N1CCN(C(=O)c2ccco2)CC1 (stereo not given)	1.1	-9.6	-1.37	1	4.4
CN=c1sc2ccccc2n1CC(O)COc1ccccc1 (stereo not given)	0.3	70.6*	-0.914	0	96.1*
Cc1ccc(S(=O)(=O)N2CCCOC2)cc1	1.1	-11.0	-0.0764	0.6	40.7
CC1=CC(C)(C)Nc2cc(C)c(C)cc21	0.8	19.4	nt	0.1	92.2*
O=C(CCSCCc1ccccn1)Nc1ccc(Br)cn1	0.7	33.9	0.0847	0.7	27.1
O=C(O)CCCCC1SCC2NC(=O)NC21 (stereo not given)	1	1.2	0.427	1.1	-5.0
O=C(CC1SC2=NCCN2C1=O)Nc1ccc(Br)cc1 (stereo not given)	nt	nt	-0.119	nt	nt
COc1ccccc1OCCn1c(C(C)O)nc2ccccc21 (stereo not given)	0.9	6.9	-1	0.1	85.2*
